60 compounds from PubChem BioAssay AID492953 (The Scripps Research Institute Molecular Screening Center, 2010) can be followed below.

Each structure is given as a SMILES string. The campaign covered roughly 340,000 compounds. About 4,200 (1.2%) were called active.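 The calls were made as follows: active = inhibition above the mean of all tested compounds plus 3 SD (cut at about 24% in these data); inactive = the rest.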 The entries come from a sample that favours actives as a whole.

In the test the target is Platelet-activating factor acetylhydrolase IB subunit alpha2 (Homo sapiens) (UniProt P68402). Description: inhibition of PAF acetylhydrolase 1b subunit 2 – biochemical, fluorescence polarization, human, primary screen (AID 492953).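 Also: 0% = enzyme with DMSO and 100% = wells lacking PAFAH1B2.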 The note with it: recombinant PAFAH1B2, FP-rhodamine activity probe, at 3.39 µM, active compounds read high.
Platelet-activating factor acetylhydrolase IB subunit alpha2 (Homo sapiens), sequence (P68402 whole entry, looked up): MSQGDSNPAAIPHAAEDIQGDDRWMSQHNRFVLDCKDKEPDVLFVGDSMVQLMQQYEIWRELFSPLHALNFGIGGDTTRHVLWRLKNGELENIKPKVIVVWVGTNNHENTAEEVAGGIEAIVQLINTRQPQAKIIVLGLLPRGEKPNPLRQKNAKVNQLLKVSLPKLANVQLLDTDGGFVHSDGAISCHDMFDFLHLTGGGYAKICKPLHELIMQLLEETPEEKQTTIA
On to `CCOCCOC(=O)C1=C(C)NC(=O)NC1c1ccc2c(c1)OCO2` (stereo not given), for which the inhibition was -0.7% (inactive).

Turning to `O=C(Cc1cccs1)N(CC1CCCO1)C1(C(=O)NC2CCCCC2)CCCCC1` (stereo not given), the inhibition was 2.99% (inactive).

On to `CC(C)CC(=O)Nc1nnc(S(=O)(=O)N(C)c2ccc(Cl)cc2)s1`, for which the inhibition was 26.6% (active).

On to `Cn1cnnc1SCC(=O)NNC(=O)COc1ccc(Br)cc1`, for which the inhibition is 8.93% (inactive).

As to `O=C(c1cccc(S(=O)(=O)N2CCCCCC2)c1)N1CCN(Cc2ccccc2)CC1`, the inhibition is 0.99% (inactive).

`Cc1ccc(-c2cc(=O)[nH]c(NCc3ccccc3)n2)cc1`: the inhibition was 24.5% (active).

For `CCCCN(CC)CCCNC(=O)c1ccc(CSc2nc3ccncc3[nH]2)cc1`, the inhibition was -2.43% (inactive).

Take `O=C(CNC(=O)Cc1ccccc1)N=Nc1c(O)[nH]c2ccc(Br)cc12`: the inhibition is -1.85% (inactive).

Consider `COc1cccc(CNn2cn[nH]c2=S)c1OCc1ccccc1`, for which the inhibition was 0.39% (inactive).

Regarding `O=C1CCC/C=C/C[C@@H](CC(=O)N(CCO)Cc2ccccc2)C(=O)NC[C@H](c2ccccc2)O1`, the inhibition was -0.45% (inactive).

Take `O=C(NCCN1CCN(C(=O)c2cccc([N+](=O)[O-])c2)CC1)C(=O)NCc1ccc(Cl)cc1`: the inhibition is 10.4% (inactive).

In the case of `Cc1ccc(-c2nc(CSCC(=O)NC3CCN(Cc4ccccc4)CC3)c(C)o2)cc1`, the inhibition was 3.88% (inactive).

For the compound `Cc1cc(NC(=O)CSc2nc3ccccc3n2CC(C)C)no1`, the inhibition was 4.62% (inactive).

`CCOC(=O)[C@H]1[C@H]2COc3ccccc3[C@@H]2N2C(=O)CN(Cc3ccccc3)C(=O)[C@@]12C`: the inhibition was -3.13% (inactive).

As for `CCc1nn(CC(=O)N2CCN(c3cc(C)ccc3C)CC2)c(=O)c2cc3occc3n12`, the inhibition is 2.35% (inactive).

With `Oc1[nH]c2ccc(Br)cc2c1N=Nc1nn[nH]n1`, the inhibition is 73.3% (active).

As to `COc1ccc(CCNC(=S)N2CCN(S(=O)(=O)c3ccc(Cl)cc3)CC2)cc1`, the inhibition is 11.4% (inactive).

As for `CCc1ccc2nc3sc(C(=O)Nc4nnc(CC)s4)c(N)c3cc2c1`, the inhibition was 32.2% (active).

With `COCCn1c(Cc2cccn2C)nnc1SCC(=O)Nc1nccs1`, the inhibition was -1.79% (inactive).

For the compound `COc1ccccc1C(=O)NCC(=O)OCC(=O)NNC(=O)c1ccc(Br)cc1`, the inhibition is 4.05% (inactive).

Turning to `O=C(CCC(=O)N1CCN(S(=O)(=O)c2ccc(Cl)cc2)CC1)NCc1cccc(C(F)(F)F)c1`, the inhibition was 26.5% (active).

On to `O=C1CCN(C(=S)NCCc2ccccc2)CC1`, for which the inhibition was 1.71% (inactive).

Consider `ONC(=Nc1ccc(Cl)cc1)c1ccccc1Cl`, for which the inhibition was 15% (inactive).

As to `CCNC(=S)NNC(=O)Cc1ccccc1`, the inhibition is 0.2% (inactive).

Regarding `COc1cc(C(=O)NCC2(c3ccccc3)CCCC2)ccc1OC(C)C`, the inhibition is 69.7% (active).

With `CC(C)C(=O)Nc1cccc(NC(=S)NC(=O)C(c2ccccc2)c2ccccc2)c1`, the inhibition was -2.74% (inactive).

As for `CN(C)c1nc(N)nc(CSc2nnnn2-c2cccc3ccccc23)n1`, the inhibition is 1.2% (inactive).

Take `Cc1ccc(CNS(=O)(=O)CCNC(=O)c2ccccc2)cc1`: the inhibition is 0.61% (inactive).

For `O=C(O)c1[nH]c2ccccc2c1C(c1cccc(O)c1)c1c(C(=O)O)[nH]c2ccccc12`, the inhibition was 94.6% (active).

Take `O=c1[nH]c2ccccc2s1`: the inhibition is 4.32% (inactive).

`COC(=O)[C@@H]1C[C@H]2CC[C@H](O)C[C@H]2N1Cc1ccc(N2CCN(C)CC2)cc1`: the inhibition was -3.13% (inactive).

With `CC(C)Cn1c(N2CCN(C(=O)/C=C/c3ccccc3)CC2)nc2ccccc21`, the inhibition is 28.8% (active).

`COc1ccc(CN2CCN(C(=O)c3cc(C4CC4)nn3-c3ccccc3)CC2)cc1F`: the inhibition was 2.17% (inactive).

Regarding `C=CCNC(=O)CCCOc1cccc(C)c1`, the inhibition was -2.13% (inactive).

As for `CC1(c2ccccc2)CC(C)(C)N(C(=O)c2cc([N+](=O)[O-])cc([N+](=O)[O-])c2)c2ccccc21` (stereo not given), the inhibition was -0.31% (inactive).

On to `CCOc1ccccc1N(CC(=O)NC1CCCCC1)C(=O)CCCC(=O)Nc1ccccn1`, for which the inhibition was 2.23% (inactive).

With `Cc1cccc(OCCNC(=O)CSc2ccc(C(F)(F)F)cc2[N+](=O)[O-])c1`, the inhibition is 27.4% (active).

Consider `O=C(COc1ccc(Cl)cc1)NCCS(=O)(=O)N1CCN(c2ccc(F)cc2)CC1`, for which the inhibition was 28.6% (active).

Turning to `CCOC(=O)C1(Cc2ccccc2C)CCCN(C(=O)c2ccc(COC)o2)C1` (stereo not given), the inhibition was 5.55% (inactive).

With `N/C(=N\OC(=O)CCc1ccccc1)c1cccnc1`, the inhibition is 1.52% (inactive).

As to `CCC(C)N1C(=S)SC(C)(C)C1N(O)C(=O)NC1CCCCC1` (stereo not given), the inhibition is 5.19% (inactive).

For the compound `NC(=O)COc1ccc(/C=N/NC(=O)C2CCCN2S(=O)(=O)c2ccc(Cl)cc2)cc1` (stereo not given), the inhibition is 2.71% (inactive).

With `CCOC(=O)N1CCN(c2c(NCCCN3CCCC(C)C3)c(=O)c2=O)CC1` (stereo not given), the inhibition was -3.22% (inactive).

In the case of `CC1CCCCC1NC(=O)COc1ccc(C#N)cc1` (stereo not given), the inhibition was 2.44% (inactive).

For the compound `COc1ccccc1N1CCN(C(=O)c2ccc(Cl)c(S(=O)(=O)N3CCCC3)c2)CC1`, the inhibition is 2.58% (inactive).

On to `Cc1c(C(=O)NC2CCCCC2)oc2ccccc12`, for which the inhibition was 1.03% (inactive).

For `O=C(Nc1ccccc1)N1CCC(C(=O)N2CCN(Cc3ccccc3)CC2)CC1`, the inhibition is 0.85% (inactive).

With `COc1ccc(C(=O)CSc2nnc(NC(=O)C3CC(=O)N(c4cccc(OC)c4)C3)s2)cc1` (stereo not given), the inhibition is -6.09% (inactive).

For the compound `O=C1/C(=C\c2ccc([N+](=O)[O-])cc2)CS(=O)(=O)C/C1=C/c1ccc([N+](=O)[O-])cc1`, the inhibition is -2.78% (inactive).

With `CCCc1cc(=O)[nH]c(SCc2cc(=O)oc3c(C)c(C)ccc23)n1`, the inhibition is -0.37% (inactive).

For the compound `CC(=O)Nc1ccc(S(=O)(=O)NC2(C(F)(F)F)C(=O)Nc3c2c(=O)[nH]c(=O)n3Cc2ccccc2)cc1` (stereo not given), the inhibition is 24.4% (active).

For `O=C(/C=C/c1ccccc1[N+](=O)[O-])OCC(=O)N1CCCC1`, the inhibition was 0.91% (inactive).

As to `C=CCn1c(SCC(=O)NC)nnc1C12CC3CC(CC(C3)C1)C2`, the inhibition is 4.85% (inactive).

As for `Cc1ccc(S(=O)(=O)NC(=O)Nc2nc(-c3ccc(F)c(F)c3)cs2)cc1`, the inhibition is 30.1% (active).

For `Cc1ccc(S(=O)(=O)N2CCN(C(=O)CN3C(=O)NC(C)(c4ccc(Cl)cc4)C3=O)CC2)c(C)c1` (stereo not given), the inhibition was 5.07% (inactive).

Turning to `NNC(=O)CSc1nnc(-c2ccccc2)n1-c1ccccc1`, the inhibition was 17.7% (inactive).

With `CCN(C(=O)CN1CCN(Cc2ccccc2)CC1)c1c(N)n(Cc2ccccc2)c(=O)[nH]c1=O`, the inhibition was -0.83% (inactive).

Turning to `CC(C)CNC(=O)C1CCCN(S(=O)(=O)c2ccc(-n3cnnn3)cc2)C1` (stereo not given), the inhibition is 5.01% (inactive).

Consider `CC(=O)CC(CC(=O)NC1CCCCC1)c1ccccc1` (stereo not given), for which the inhibition is 5.22% (inactive).

As to `CC(=O)N1CCC(C(=O)OCc2ccc(Cl)cc2)(c2ccccc2)CC1`, the inhibition was 7.86% (inactive).

The inhibition is the relative decrease from the control value, in per cent.
